# Assay outcomes as filed in PubChem.
# Sm TGR inh = blocks Schistosoma mansoni thioredoxin glutathione reductase | Q962Y6 | purified TGR, DTNB reduction, TNB absorbance 405 nm | Potency, µM (doses to about 114 µM), for the others: at the top dose activity change, negative = inhibition, most hits filed as inhibitors | 360,000 compounds, 3% hits | AID 485364; further: nearly all actives have a fitted effect of over 60% in size
#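 Kinetic colorimetric format: TGR-catalysed, NADPH-driven DTNB reduction monitored via TNB absorbance. Enzyme dispensed at 20 nM; compound exposure 15 min at room temperature before reaction start.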
# AmpC inh detg = blocks E. coli AmpC beta-lactamase in detergent assay. P00811. 370,000 compounds, 0.041% hits. AmpC hydrolysis of nitrocefin, absorbance 480 nm, 0.01% Triton. Potency, µM (series often up to 114 µM), for the others: at the top dose activity change, negative = inhibition, actives largely listed as inhibitors. AID 485294;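 further: 0% = no-compound wells and -100% = no-enzyme wells; nearly all actives have a fitted effect of over 25% in size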
# Target sequence (P00811 whole entry, looked up): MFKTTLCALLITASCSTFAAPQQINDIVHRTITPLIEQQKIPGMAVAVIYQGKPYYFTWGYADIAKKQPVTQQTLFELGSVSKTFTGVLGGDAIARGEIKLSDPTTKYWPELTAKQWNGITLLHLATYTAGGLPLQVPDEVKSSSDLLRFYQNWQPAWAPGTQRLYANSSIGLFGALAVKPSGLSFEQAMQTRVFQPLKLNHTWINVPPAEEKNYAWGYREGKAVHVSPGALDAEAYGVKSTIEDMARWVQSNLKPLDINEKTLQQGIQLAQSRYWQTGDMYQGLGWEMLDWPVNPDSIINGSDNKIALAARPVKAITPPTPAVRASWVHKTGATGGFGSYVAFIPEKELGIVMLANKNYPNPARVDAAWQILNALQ
#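 20 mM phosphate pH 7.0 + 0.01% (detergent screen) or 0.0001% Triton X-100; 5.3 nM AmpC reagent; cpd preinc 15 min RT; nitrocefin (800 uM stock) to start; A480 q20 s × 4 min; Activity was normalised to no-enzyme and no-compound control wells.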
# AmpC no deterg = inhibitors of E. coli AmpC beta-lactamase without detergent; P00811; Potency, µM (doses to about 57.1 µM), for inactives: at the top dose activity change, negative = inhibition, hits mostly inhibitors; AmpC nitrocefin hydrolysis, absorbance 480 nm, 0.0001% Triton; 330,000 compounds, 0.52% hits;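 further: plate controls were no compound for no effect and no enzyme for full effect; nearly all actives have a fitted effect of over 20% in size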
#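 20 mM phosphate pH 7.0 + 0.01% (detergent screen) or 0.0001% Triton X-100; 5.3 nM AmpC reagent; cpd preinc 15 min RT; nitrocefin (800 uM stock) to start; A480 q20 s × 4 min; Activity was normalised to no-enzyme and no-compound control wells.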
# Starred values were filed as active, the others as inactive; u = inconclusive; x = no result shown; [ ] = dose if it differs, or a comment. In the library only some 3.3% were active in any assay of this set; here they are far more common. The call rests on the fitted dose curve; in most records, active means well fitted curve in the direction sought with a large enough effect; inconclusive means small, poorly fitted or top-dose-only effect, or another doubt; inactive means no such curve, though single readings can be large; an effect the other way counts as inactive or inconclusive. Unless noted, on the % scale 0 is the no-effect control and ±100 the full control effect; potency means the concentration at half of the fitted maximal effect.
SMILES,Sm TGR inh,AmpC inh detg,AmpC no deterg
COc1ccc(C2CC(=O)N3CN(c4ccccc4F)CSC3=C2C#N)cc1OC (configuration not stated),u,u,-20%
Cc1cc(C)c2c(CCl)cc(=O)oc2c1,10µM*,-1%,-20%
Cc1ccc(S(=O)(=O)NCC23C=CC(O2)C2C(=O)N(c4ccccc4)C(=O)C23)cc1 (configuration not stated),3.2µM*,u,-19%
Cc1ccc(C(=O)/C=C/C(=O)c2ccc(C)cc2)cc1,2.2µM*,-2%,-18%
CC(=O)Nc1ccc(S(=O)(=O)NC2=NCN(C(C)C)CN2)cc1,1%,-6%,x
Cc1cc(F)ccc1NC(=O)Cn1c(=O)ccc2cc(S(=O)(=O)N3CCC(C)CC3)ccc21,4%,-3%,x
Cc1cccn2c(=O)c(C(=O)NCCc3ccc(S(N)(=O)=O)cc3)c(O)nc12,0%,26%,x
CCCCOc1ccc(C(=O)Nc2cccc(-c3nc4cccnc4s3)c2)cc1,-1%,-1%,x
COC(=O)C1=C(c2ccc(C(C)=O)cc2)C[C@@H]2CC[C@H]1N2C(=O)NCCO,0%,3%,0%
CC(CNC(=O)Cc1ccc(NC(=O)N2CCSc3ncccc32)cc1)c1ccccc1 (configuration not stated),-1%,-6%,x
O=C(NC(=S)Nc1ccc2cn[nH]c2c1)c1ccccc1,14µM*,-11%,-23%
COc1cccc(/C=C/C(=O)c2c(O)cc(C)oc2=O)c1O,-32%,-6%,-37%
Cc1cccc(Oc2nc3ccccn3c(=O)c2/C=C(\C#N)c2nc3ccccc3s2)c1C,0%,22%,x
Cc1cc(C)c(NC(=O)CN(C)S(=O)(=O)c2ccc3c(c2)CCC(=O)N3)c(C)c1,10%,17%,x
CCN(CC)S(=O)(=O)c1ccc2c(c1)N(CC(=O)N(C)Cc1ccccc1)C(=O)CO2,0%,-5%,x
Cc1nc(S(=O)(=O)N2CCN(c3cccc(Cl)c3)CC2)cn1C,-3%,23%,x
N/C(=N\N=C\c1ccc(Br)o1)c1nonc1N,40µM*,-4%,-18%
COc1ccc2c(c1)c(CC(=O)Nc1cccc(F)c1C)c(C)n2C(=O)c1ccc(Cl)cc1,-2%,8%,x
Oc1ccc2ccccc2c1CN1CCN(c2ccccc2)CC1,2.8µM*,-11%,-11%
COc1ccccc1NC(=S)N=Nc1c(O)[nH]c2ccc(Br)cc12,-11%,5%,-35%
COc1ccc(CNC(=O)CN2C(=O)CSc3ccc(S(=O)(=O)N4CCCC4)cc32)cc1,9%,19%,x
Fc1cccc(Cl)c1Cn1c(-c2cccs2)nc2ccccc21,1%,-2%,x
COC(=O)c1[nH]nc(C(=O)OC(C)(C)C)c1-c1ccccc1,22µM*,-8%,-7%
Cc1ccc(CNC(=O)C(=O)NCC(c2cccs2)S(=O)(=O)c2ccccc2)cc1 (configuration not stated),2%,10%,x
O=C(CCl)N1c2ccccc2SCC1c1ccccc1 (configuration not stated),2.8µM*,3%,-16%
SMILES,Sm TGR inh,AmpC inh detg,AmpC no deterg
CCCOc1cccc(C(=O)Nc2ccc(-c3cc4ccccc4oc3=O)c(C)c2)c1,0%,-6%,x
C[N+]1(C)[C@@H]2CC[C@H]1CC(OC(=O)[C@@H](CO)c1ccccc1)C2 (some centres not stated),8.9µM*,0%,-15%
C/C(CCc1oc2ccc(Cl)cc2c1-c1ccc(C)o1)=N\O,25µM*,-1%,2%
CC[C@H](C)/C=C(C)/C=C/C(=O)Cc1cc(O)c(C)c(O)c1C=O,28µM*,0%,-33%
COc1ccc(CSc2nc3ccncc3n2Cc2nc(-c3ccc(OC)c(OC)c3)oc2C)cc1,6%,23%,x
Cc1oc(-c2ccc(Cl)cc2)nc1CS(=O)CC(=O)NCCCN1CCOCC1 (configuration not stated),-28%,1%,8%
COc1ccc(N2C(=O)[C@@H]3[C@H](C2=O)[C@H]2c4ccccc4C=CN2[C@@H]3C(C)=O)cc1,40µM*,-4%,-13%
Cc1nn(C)c2c1c(C(F)(F)F)cc(=O)n2CC(=O)NCc1ccc(OC(C)C)cc1,-14%,-2%,x
